Bioassay records: PubChem BioAssay, several laboratories
Shown are actives, neighbours in structure and some others; about 3.9% of the full set was active somewhere.
CCHFV vOTU inh = CCHFV vOTU protease inhibition. Pep-AMC fluorescence. inhibition, % at 11.5 µM. hit rate 0.55% among 370,000. AID 651958; further: 0% = vehicle wells with enzyme and 100% = no enzyme wells
BH1578 lux ind = inducers of Vibrio cholerae quorum light production without autoinducers. activation, % at 18.7 µM. hit rate 0.16% among 350,000. V. cholerae BH1578 lux reporter, luminescence, 6 h; in the data active means activation mostly above about 9.7%, no sharp cut-off
FBA Mtb inh = inhibits M. tuberculosis FBA enzyme | P9WQA3 | purified M. tuberculosis FBA, fluorescence read-out | inhibition, % at 1 µM | hit rate 2.3% among 360,000 | AID 588726; in the data active means inhibition above about 27%;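 further: 0% = vehicle and 100% = reference inhibitor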
Target sequence (P9WQA3 whole entry, looked up): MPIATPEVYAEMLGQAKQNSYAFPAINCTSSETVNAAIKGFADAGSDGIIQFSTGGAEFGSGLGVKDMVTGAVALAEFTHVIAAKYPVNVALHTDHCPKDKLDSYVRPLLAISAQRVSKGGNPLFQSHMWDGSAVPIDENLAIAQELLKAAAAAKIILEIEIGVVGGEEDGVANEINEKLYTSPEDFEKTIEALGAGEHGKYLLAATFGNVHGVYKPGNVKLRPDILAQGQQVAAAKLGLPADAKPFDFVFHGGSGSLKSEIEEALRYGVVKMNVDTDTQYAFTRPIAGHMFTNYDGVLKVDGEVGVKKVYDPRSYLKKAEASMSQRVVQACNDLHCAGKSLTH
GDH-TPI counter = counter-screen for M. tuberculosis FBA inhibitors: GDH-TPI coupled enzymes; inhibition, % at 4.8 µM; hit rate 1.2% among 360,000; GDH-TPI coupled enzyme counterscreen, NADH absorbance;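 further: 0% = DMSO wells and 100% = wells lacking the enzyme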
An asterisk follows results filed as active. Unless noted, no stated cut-off is given here; in the data, active means inhibition above about 30%; inactive means the rest.

For CN(C)c1c2ccccc2nc2c(F)c(F)c(F)c(F)c12 the results were BH1578 lux ind -0.3, FBA Mtb inh 117.0* and GDH-TPI counter 0.9.
Screening C[C@@H]1CCCCO[C@H](CN(C)C(=O)CCC(F)(F)F)[C@@H](C)CN([C@H](C)CO)C(=O)c2cc(NC(=O)c3ccncc3)ccc2O1 returned CCHFV vOTU inh 16.6, BH1578 lux ind -2.4, FBA Mtb inh 1.2 and GDH-TPI counter 13.4.
CCOc1cc(/C=N/n2cnnc2)ccc1O was read as CCHFV vOTU inh -1.2, BH1578 lux ind -1.5, FBA Mtb inh 2.6 and GDH-TPI counter 33.9*.
Screening COc1ccc(/C=N/NC(=O)c2cc[n+]([O-])cc2)cc1OC returned BH1578 lux ind -0.7, FBA Mtb inh -1.0 and GDH-TPI counter 20.7.
For COc1ccc(NCC(=O)N/N=C/C=C\c2ccccc2)cc1 the results were CCHFV vOTU inh -4.8, BH1578 lux ind -0.6, FBA Mtb inh -1.3 and GDH-TPI counter 31.3*.
`COc1ccc(Cn2nnnc2C(c2cc3ccc(OC)cc3[nH]c2=O)N2CCCCCC2)cc1` (centres undefined) gave CCHFV vOTU inh -8.5, BH1578 lux ind inactive, FBA Mtb inh 9.7 and GDH-TPI counter 34.0*.
Screening Nc1c2c(nc3ccccc13)CCCC2 returned CCHFV vOTU inh 1.3, BH1578 lux ind -3.8, FBA Mtb inh -1.4 and GDH-TPI counter 13.0.
`CCOC(=O)c1sc2nc(C)nc(Nc3ccccc3)c2c1C` gave CCHFV vOTU inh 3.6, BH1578 lux ind inactive, FBA Mtb inh 1.9 and GDH-TPI counter -0.6.
Screening CCCCNC(=O)N(C)c1nc2ccccc2s1 returned CCHFV vOTU inh 11.4, BH1578 lux ind -2.2, FBA Mtb inh 1.1 and GDH-TPI counter -8.2.
Screening O=C(Cn1nc(Cc2ccncc2)c2ccccc2c1=O)N1CCc2ccccc2C1 returned CCHFV vOTU inh 65.9*, BH1578 lux ind -0.4, FBA Mtb inh 3.6 and GDH-TPI counter -7.9.
For COc1ccc(CCNC(=O)CS(=O)Cc2nc(-c3ccccc3Cl)oc2C)cc1OC (centres undefined) the results were CCHFV vOTU inh 16.5, BH1578 lux ind 0.2, FBA Mtb inh -1.7 and GDH-TPI counter 7.8.
O=C(N/N=C/c1ccc2c(c1)OCO2)c1ccc(NS(=O)(=O)c2cccs2)cc1 was read as CCHFV vOTU inh 18.5, BH1578 lux ind 0.1, FBA Mtb inh 3.3 and GDH-TPI counter 32.9*.
`C/C(=N\NC(=S)Nc1ccccc1C)c1cc2ccccc2o1` gave CCHFV vOTU inh 4.3, BH1578 lux ind -0.4, FBA Mtb inh 1.7 and GDH-TPI counter 48.8*.
O=C(Nc1ccc2c(c1)OCCO2)C1c2ccccc2OCC(=O)N1CCCN1CCOCC1 (centres undefined) was read as CCHFV vOTU inh 1.8.
`CNc1cncc(-c2cnn(CC(C)C)c2)n1` gave CCHFV vOTU inh -285.3, BH1578 lux ind inactive, FBA Mtb inh active and GDH-TPI counter 20.4.
For O=S1(=O)CCN2C(c3ccco3)=CSC2=N1 the results were CCHFV vOTU inh -5.7, BH1578 lux ind inactive, FBA Mtb inh 2.6 and GDH-TPI counter -9.1.
For O=C(Nc1cccc([N+](=O)[O-])c1)NC1CCS(=O)(=O)C1 (centres undefined) the results were CCHFV vOTU inh -3.3, BH1578 lux ind inactive, FBA Mtb inh 2.2 and GDH-TPI counter 0.7.
`CS(=O)(=O)NN1C(=O)c2ccccc2NC1c1ccccc1F` (centres undefined) gave CCHFV vOTU inh -57.6, BH1578 lux ind inactive, FBA Mtb inh 16.1 and GDH-TPI counter -3.6.
CCc1ccc(-c2cc(C(=O)O)c3ccccc3n2)s1 was read as CCHFV vOTU inh -224.5, BH1578 lux ind -1.0, FBA Mtb inh 151.8* and GDH-TPI counter 38.2*.
`CC1=CS/C(=C(/C#N)C(=O)N2CCCCC2)N1c1ccccc1` gave CCHFV vOTU inh 10.8, FBA Mtb inh -2.1 and GDH-TPI counter 45.3*.
`Nc1ccn(CC(=O)NCCNc2ccc([N+](=O)[O-])cn2)c(=O)n1` gave CCHFV vOTU inh -2.1, BH1578 lux ind 0.8, FBA Mtb inh 2.8 and GDH-TPI counter 32.8*.
CN(C)C(=O)c1cn(-c2ccccc2)nc1-c1cc2ccccc2o1 was read as CCHFV vOTU inh 3.7, BH1578 lux ind -0.2, FBA Mtb inh 17.6 and GDH-TPI counter 4.4.
For Nc1ccc(-c2nc3c(Cl)c(N)ccc3[nH]2)cc1 the results were CCHFV vOTU inh -285.8, BH1578 lux ind -5.0, FBA Mtb inh active and GDH-TPI counter 38.4*.
Screening CCOC(=O)CSc1nc2sc3c(c2c(=O)n1CC)CC(C)(C)OC3 returned CCHFV vOTU inh -4.8, BH1578 lux ind -0.4, FBA Mtb inh -0.7 and GDH-TPI counter 7.1.
CCOC(=O)N[C@H](C(=O)N1CCC[C@H]1C(=O)NCCc1ccccc1Cl)C1CCCCC1 was read as CCHFV vOTU inh -2.6.
For CCC1CCCCN1CCCNC(=O)CN1C(=O)COc2ccccc21 (centres undefined) the results were CCHFV vOTU inh -3.4, BH1578 lux ind -3.8, FBA Mtb inh 0.5 and GDH-TPI counter 0.3.
For O=c1[nH]c(=S)[nH]c2c1C(c1ccc(Cl)c(Cl)c1)OC(CCc1ccccc1)C2 (centres undefined) the results were CCHFV vOTU inh 0.3.
Screening COc1cccc2c1cc1c(=O)n(CC(=O)NCCCN3CCCCC3)nc(C)n12 returned BH1578 lux ind -0.2, FBA Mtb inh 115.8* and GDH-TPI counter 5.7.
CCOC(=O)C1CCN(C(=O)COC(=O)CCOc2ccc(C)cc2)CC1 was read as CCHFV vOTU inh 5.5, BH1578 lux ind -5.9, FBA Mtb inh -0.1 and GDH-TPI counter 4.9.
Screening O=C(CCCCCN1C(=O)C2C3C=CC(C3)C2C1=O)Nc1ccc(Cl)cc1 (centres undefined) returned CCHFV vOTU inh 0.6.
For O=C(c1cc2c(ccc3ccccc32)oc1=O)N1CCCC1 the results were CCHFV vOTU inh -163.4, BH1578 lux ind inactive, FBA Mtb inh 166.0* and GDH-TPI counter 15.9.
Screening Oc1ccc2cccnc2c1 returned CCHFV vOTU inh 0.6, BH1578 lux ind inactive, FBA Mtb inh -5.0 and GDH-TPI counter 2.9.
For Cc1ccc(-c2cc(C(=O)Nc3sc4c(c3C(=O)NCc3ccco3)CCC4)[nH]n2)c(O)c1 the results were CCHFV vOTU inh 10.1, BH1578 lux ind 0.0, FBA Mtb inh 2.4 and GDH-TPI counter 15.6.
`COc1cccc(CNC(=O)COc2cc3c(c4oc(=O)cc(C)c24)CCC(C)(C)O3)c1` gave CCHFV vOTU inh -82.1, BH1578 lux ind -0.5, FBA Mtb inh 167.7* and GDH-TPI counter 19.6.
Screening COc1c(F)c(F)c(C(=O)O)c(Nc2ccccc2)c1F returned CCHFV vOTU inh -12.7, BH1578 lux ind inactive, FBA Mtb inh -1.3 and GDH-TPI counter -2.7.
Screening COc1cccc(-c2cc(=O)c3cc(NC(C)=O)ccc3[nH]2)c1 returned CCHFV vOTU inh -69.0, BH1578 lux ind inactive, FBA Mtb inh 115.4* and GDH-TPI counter 17.9.
Screening COc1cccc(/C=C/C(=O)OCC(=O)NC2CCCC2)c1 returned CCHFV vOTU inh 12.6, BH1578 lux ind -3.0, FBA Mtb inh 20.2 and GDH-TPI counter 8.8.
